Measured values reported in PubChem BioAssay AID435005 (Broad Institute, 2010).
The campaign covered roughly 300,000 compounds. About 2,400 (0.8%) were called active. The full list was thinned out, with actives kept by preference. Values without a mark were called inactive.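 The calls were made as follows: active = Every replicate reaches about 75%, or at least half do and their mean reaches it too (limit read from the data); inconclusive = At least half of replicates reach the limit but their mean does not; inactive = Under half of replicates reach the limit.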

Experiment: inhibitors of cytokine-induced beta cell apoptosis, primary screen, luminescence (AID 435005);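 also: 0% = cytokine-treated negative control wells and 100% = positive control rescue; higher means more ATP so stronger rescue from cytokine killing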
Settings: INS-1E cytokine-induced death, ATP luminescence, 48 h; hits give high values; percent of positive-control rescue, neutral wells zero; concentration not given here

| Compound | protection from apoptosis |
| --- | --- |
| COc1cc(C(=O)OCc2cc(=O)n3ccsc3n2)ccc1OC(C)C | -0.396% |
| CCOC(=O)c1cc(NC(=O)c2cccnc2)ccn1 | -6.76% |
| Cc1ccc(-c2nn(-c3ccccc3)cc2/C=N/NC(=O)c2ccc3c(c2)OCO3)cc1 | 110% (active) |
| O=C(Nc1ccccc1Cl)Nc1cccc2cccnc12 | 15.9% |
| Cc1cc(C)nc(N/N=C/c2c(CO)cnc(C)c2O)n1 | -3.01% |
| Oc1ccc(/C=N/NC2=NCCCCC2)c(O)c1 | -2.33% |
| CC(=O)C[C@H](O)CC(=O)[C@@H]1OC(=O)[C@@H](C)C/C=C\Cc2ccccc21 | -6.43% |
| O=Cc1cn(Cc2ccccc2)nc1-c1cccnc1 | 0.63% |
| C/C(N)=C(/C#N)C(=O)COC(=O)c1cc(-c2ccccc2)nc2ccc(Br)cc12 | 7.58% |
| CCOc1ccccc1Nc1nnc(SCC(=O)NCC2CCCO2)s1 (stereo unspecified) | -3.28% |
| O=C(COC(=O)c1cccnc1Cl)NC12CC3CC(CC(C3)C1)C2 | -1.6% |
| Cn1c(=O)[nH]c(=O)c2c1nc(N1CCN(CCO)CC1)n2CCSc1nc2ccccc2s1 | 2.68% |
| CCc1cccc(CC)c1NC(=S)Nc1ccc2cn[nH]c2c1 | -5.93% |
| O=C(Cc1ccc2c(c1)CCCC2)Nc1ccccc1Cl | 9.68% |
| O=C(COC(=O)Cc1ccc([N+](=O)[O-])cc1)NC1CCCCCC1 | -5.89% |
| O=C1N[C@H](Cc2c[nH]c3ccccc23)COC(=O)[C@H](Cc2ccc(F)cc2)C/C=C\C[C@H]1CC(=O)N(CCO)Cc1ccccc1 | -0.37% |
| CCn1c(=O)c([N+](=O)[O-])c(NCc2ccc3c(c2)OCO3)c2ccccc21 | 1.81% |
| CC(C)c1ccc(NC(=O)COC(=O)c2ccc(CN3CCCC3=O)cc2)cc1 | 3.42% |
| COc1ccc(Sc2nc(-c3ccccc3)ncc2OC)cc1 | -2.84% |
| O=C(COC(=O)COc1cccc(F)c1)NCC1CCCCC1 | -3.55% |
| C=CC[C@H](CC(=O)OC(C)(C)C)C(=O)OC[C@H]1CCCN1C(=O)[C@H](CC=C)CC(=O)N(CCO)Cc1ccccc1 | 5.16% |
| CC(=O)Nc1ccc(Nc2c3ccccc3nc3ccccc23)cc1 | 88.6% (active) |
| COc1ccc(NC(=O)CN(C)C(=O)c2cc(C3CC3)nn2-c2ccccc2)cc1 | -6.53% |
| CC1Cc2ccccc2N1C(=O)CSc1nc2ccccc2o1 (stereo unspecified) | 104% (active) |
| CN(Cc1cccnc1)C(=O)c1cc(COc2ccc3ncccc3c2)on1 | 101% (active) |
| NNC(=O)c1nnn(-c2nonc2N)c1CN1CCCC1 | 0.21% |

| Compound | protection from apoptosis |
| --- | --- |
| Cc1ccc(NC(=O)C2CCC(C(C)(C)C)CC2)cc1S(=O)(=O)N1CCOCC1 (stereo unspecified) | 6.89% |
| CC(CNC(=O)Cn1cnc2c(OCc3ccccc3)ncnc21)c1ccccc1 (stereo unspecified) | 0.936% |
| CCOC(=O)C1=C(c2ccc(OC)cc2)C(=O)c2ccccc2C1=O | 130% (active) |
| COc1ccc(-c2nn(-c3ccccc3)cc2/C=C\C(=O)Nc2ccc(C(=O)O)cc2)cc1 | 8.98% |
| CCOC(=O)C1=C(CN2CCc3ccccc32)NC(=O)NC1c1ccc(Cl)cc1 (stereo unspecified) | -0.812% |
| Oc1ccccc1CN1CCN(C(c2ccccc2)c2ccccc2)CC1 | 0.217% |
| COc1cc(/C=N/Nc2nc3ccccc3s2)ccc1O | -9.44% |
| CCOC(=O)C1=C(CCc2ccccc2)NC(=O)NC1c1ccc2ccccc2c1 (stereo unspecified) | 93.7% (active) |
| CCN(CC)c1ccc(/C=N/NC(=O)CNC(=O)c2cccnc2)cc1 | 4.98% |
| CCCN(CC(=O)NC(=O)NC1CCCCC1)CC(=O)Nc1cc(Cl)ccc1Cl | -6.07% |
| COc1cc(/C=C/C(=O)Nc2ccc(OC)c(S(=O)(=O)N3CCOCC3)c2)ccc1OCC#N | 4.79% |
| CCN(C[C@H]1N[C@@](Cc2ccccc2)(C(=O)OC)[C@H]2C(=O)N(Cc3ccccc3)C(=O)[C@@H]12)C(=O)c1ccc(C)cc1 | 13.6% |
| COc1cc(NC(=O)c2[nH]cnc2C(N)=O)cc(C(=O)Nc2cccc(C(F)(F)F)c2)c1 | 114% (active) |
| COc1ccc(S(=O)(=O)N2CCOCC2)cc1NC(=O)CSc1nnc(NC2CC2)s1 | 0.467% |
| CN(C)C(=O)COC(=O)c1cccc(S(=O)(=O)N2CC3(C)CC2CC(C)(C)C3)c1 (stereo unspecified) | -3.78% |
| Cc1ccc(Cl)cc1NC(=O)c1ccccn1 | -1.51% |
| Cc1ccc(NC(=O)Cn2cnc3c(OCc4ccccc4)ncnc32)cc1C | -4.68% |
| CC(NC(=O)COC(=O)Cn1cc(C(F)(F)F)ccc1=O)c1ccccc1 (stereo unspecified) | 1.74% |
| O=C(NC1CCCC1)C(=O)c1c[nH]c2ccccc12 | -2.17% |
| FC(F)(F)c1nc2ccccc2nc1N/N=C/c1ccc(Cl)cc1 | 7.12% |
| Cc1cccc(N=C2NN=C(c3c[nH]c4ccccc34)CS2)c1 | 22.1% |
| c1ccc(NCc2cccc3ccccc23)nc1 | -6.69% |
| O=C(c1cccc(Cl)c1)N1CCN(Cc2ccccc2)CC1 | -9.96% |
| CC(=O)c1c(C)[nH]c(C(=O)COc2ccc3c(C)cc(=O)oc3c2)c1C | -1.3% |
| CCOc1cc2ccccc2cc1C(=O)Nc1ccccn1 | -5.78% |
| O=C(N/N=C/c1ccoc1)c1ccc(Cl)cc1Cl | -6.52% |

| Compound | protection from apoptosis |
| --- | --- |
| CC(C)(C)Nc1nc(-c2ccccn2)nc2ccccc12 | 118% (active) |
| Cc1oc2c(c1C(=O)N1CCOCC1)C(=O)c1ccccc1C2=O | 108% (active) |
| C#CCOCCOCCOCCNc1nc(N2CCN(C(=O)[C@H](CCC(=O)O)n3cc(CN)nn3)CC2)nc(N2CCN(C(=O)[C@H](CCC(=O)O)n3cc(CN)nn3)CC2)n1 | -5.06% |
| O=C(NCc1ccc2c(c1)OCO2)c1cc([N+](=O)[O-])ccc1N1CCOCC1 | 12.9% |
| CC(C)(C)OC(=O)N/N=C/c1cn(-c2ccccc2)nc1-c1cccnc1 | 2.76% |
| CCCCCCSc1ccc(-c2nc3ccc(Cl)cn3c2NCc2ccccc2)cc1 | -14.3% |
| NS(=O)(=O)c1ccc(CNC(=O)c2cccc(S(=O)(=O)N3CCc4ccccc43)c2)cc1 | 1.37% |
| CCn1nc(C(=O)NNS(=O)(=O)c2cc(/C=C/C(=O)O)cc(OC)c2OC)c2ccccc2c1=O | 0.598% |
| O=C(/C(=C/c1cccc(Cl)c1)c1nc2ccccc2[nH]1)c1ccccc1 | 101% (active) |
| CCN(C[C@H]1N[C@@](CC)(C(=O)OC)[C@H]2C(=O)N(Cc3ccccc3)C(=O)[C@@H]12)S(=O)(=O)c1ccccc1 | -2.88% |
| Cn1nccc1C(=O)NC1CCCc2c1cnn2-c1ccc(F)cc1F (stereo unspecified) | 132% (active) |
| CC(OC(=O)c1c(F)cccc1F)C(=O)NCCC1=CCCCC1 (stereo unspecified) | -3.37% |
| COc1ccc(OCC(=O)NNC(=O)C2CCC2)cc1 | -4.44% |
| O=C1/C(=C\c2cccnc2)CN(Cc2ccccc2)C/C1=C\c1cccnc1 | 83.8% (active) |
| O=C(OCCN1C(=O)c2ccccc2C1=O)[C@@H]1CC(O)CN1S(=O)(=O)c1ccccc1[N+](=O)[O-] (stereo partly specified) | 4.37% |
| CN(CC(=O)Nc1ccc(OC(F)F)cc1)S(=O)(=O)/C=C/c1ccccc1 | -0.758% |
| COc1ccccc1/C=N/Nc1nc(C)c(C(C)=O)s1 | 1.33% |
| CCOc1cc(N2CCOCC2)c(OCC)cc1NC(=O)COc1cccc(Cl)c1 | 0.61% |
| CC(=O)Nc1ccc(S(=O)(=O)NCC(=O)OCC(=O)c2ccc[nH]2)cc1 | 0.385% |
| CCOC(=O)c1ccc(NC(=O)Cn2cnc3cc(C)c(C)cc32)cc1 | 105% (active) |
| CC(Sc1ccccc1F)C(=O)Nc1cccc(S(=O)(=O)N2CCOCC2)c1 (stereo unspecified) | -3.25% |
| Cc1nc(C)c(-c2csc(NCCc3ccccc3)n2)s1 | 78.4% (active) |
| C/C(=N\NC(=O)c1ccccc1F)c1ccccn1 | 92% (active) |
| COC(=O)c1ccc(/C=C/c2c(-c3ccc(OC)cc3)sc3ccccc23)cc1 | 5.7% |
